Laboratory results published in the supplement of paper PMC13380429.

Key:
[1] = test system: Vero E6 infected with SARS-CoV-2; assay: morphology score (similarity to uninfected cells); higher = more like uninfected cells; details: 24 h
[2] = test system: Vero E6 infected with SARS-CoV-2; assay: SARS-CoV-2 infection rate relative to infected DMSO; higher = more infection, active = 60 or less; details: 24 h

Row | SMILES | morphology score [1] | SARS-CoV-2 infection rate [2]
1 | Nc1ncnc2c1ncn2[C@@H]1O[C@H](CO)C[C@H]1O [cordycepin] (10 µM) | -0.1 | 112% (inactive)
2 | Cn1cc(C2=C(c3ccc(Cl)cc3Cl)C(=O)NC2=O)c2ccccc21 (10 µM) | 0.00458 | 102% (inactive)
3 | O=C(O)C1=C(CSc2nnnn2CS(=O)(=O)O)CS[C@@H]2[C@H](NC(=O)[C@H](O)c3ccccc3)C(=O)N12 [Cefonicid (sodium)] (10 µM) | -0.0671 | 112% (inactive)
4 | CS(=O)(=O)OCCCCOS(C)(=O)=O [busulfan] (10 µM) | -0.026 | 102% (inactive)
5 | CNC(=O)c1ccc(-c2cnc3ncc(Cc4ccc5ncccc5c4)n3n2)cc1F (10 µM) | 0.0374 | 98% (inactive)
6 | COc1ccn2ncc(-c3nc4[nH]nc(NC(=O)c5ccc(F)cc5)c4cc3F)c2c1 (10 µM) | 0.00883 | 111% (inactive)
7 | Oc1ccc(C2(c3ccccc3F)CCC(F)(F)CC2)cc1 (10 µM) | 0.0902 | 93% (inactive)
8 | NS(=O)(=O)c1nn2cc(-c3ccccc3)nc2s1 (10 µM) | 0.289 | 97.5% (inactive)
9 | Cc1nnc(C(=O)NC(C)(C)c2nc(C(=O)NCc3ccc(F)cc3)c(O)c(=O)n2C)o1 [raltegravir] (10 µM) | 0.324 | 110% (inactive)
10 | CCNCC(O)c1cccc(O)c1 (stereo not given) [etilefrine] (10 µM) | 0.131 | 100% (inactive)
11 | Cn1ccc2cc3c(cc21)CCN3C(=O)Nc1cccnc1 (10 µM) | 0.204 | 99% (inactive)
12 | Cc1cccc(OCC(O)CNC(C)(C)C)c1C (stereo not given) [xibenolol] (10 µM) | 0.0955 | 97.5% (inactive)
13 | CCOC(=O)n1ccn(C)c1=S [carbimazole] (10 µM) | 0.159 | 99% (inactive)
14 | Cc1cc(OCc2nc(-c3ccccc3Cl)cs2)ccc1OCC(=O)O [GPR120-modulator-1] (10 µM) | -0.0706 | 100% (inactive)
15 | CN1C(=O)C(Cc2c[nH]c3ccccc23)NC1=S (stereo not given) [necrostatin-1] (10 µM) | 0.186 | 93.5% (inactive)
16 | CN(c1ccc(NC(=O)Nc2ccccc2)cc1)S(=O)(=O)c1cnn(-c2ccc(F)cc2)c1 (10 µM) | 0.268 | 83.5% (inactive)
17 | CN1CCCN=C1/C=C/c1cccs1 [pyrantel-pamoate] (10 µM) | 0.103 | 93.5% (inactive)
18 | C[C@]12CC[C@H](O)CC1=CC[C@@H]1[C@@H]2CC[C@]2(C)C(n3cnc4ccccc43)=CC[C@@H]12 [galeterone] (0.833333 µM) | -0.052 | 113% (inactive)
19 | Nc1n[nH]c2nnc(-c3c(-c4ccccc4)nn4ccccc34)cc12 (10 µM) | 0.264 | 103% (inactive)
20 | NCC(CC(=O)O)c1ccc(Cl)cc1 (stereo not given) [baclofen] (10 µM) | 0.138 | 109% (inactive)

Row | SMILES | morphology score [1] | SARS-CoV-2 infection rate [2]
21 | CN[C@H](CC(C)C)C(=O)N[C@H]1C(=O)N[C@@H](CC(N)=O)C(=O)N[C@H]2C(=O)N[C@H]3C(=O)N[C@H](C(=O)N[C@H](C(=O)O)c4cc(O)cc(O)c4-c4cc3ccc4O)[C@H](O)c3ccc(c(Cl)c3)Oc3cc2cc(c3O[C@@H]2O[C@H](CO)[C@@H](O)[C@H](O)[C@H]2O[C@H]2C[C@](C)(N)[C@H](O)[C@H](C)O2)Oc2ccc(cc2Cl)[C@H]1O (10 µM) | 0.0907 | 104% (inactive)
22 | O=C(O)C(Cl)Cl [dichloroacetate] (10 µM) | 0.236 | 88.5% (inactive)
23 | COc1cnc(NS(=O)(=O)c2ccc(N)cc2)nc1 [sulfameter] (10 µM) | 0.131 | 111% (inactive)
24 | CC1CCC(NC(=O)N(CCCl)N=O)CC1 (stereo not given) [semustine] (10 µM) | -0.0906 | 116% (inactive)
25 | O=C(O)C(O)C(O)C(=O)O (stereo not given) [tartaric-acid] (10 µM) | -0.0312 | 103% (inactive)
26 | O=C(Nc1ccccc1F)N[C@H]1N=C(c2ccccc2)c2ccccc2NC1=O (10 µM) | -0.135 | 113% (inactive)
27 | Cc1cc(SCc2sc(-c3ccc(C(F)(F)F)c(F)c3)nc2C)ccc1OCC(=O)O (10 µM) | 0.143 | 99.5% (inactive)
28 | COC(=O)CC[C@@H]1N=C(c2ccccn2)c2cc(Br)ccc2-n2c(C)cnc21 [remimazolam] (10 µM) | 0.132 | 95% (inactive)
29 | CN(C)CCN1C(=O)c2cccc3cc(N)cc(c23)C1=O [amonafide] (0.833333 µM) | 0.15 | 102% (inactive)
30 | O=C1c2cccc3c2[C@H](CCC3)CN1[C@@H]1CN2CCC1CC2 [palonosetron] (10 µM) | 0.324 | 91.5% (inactive)
31 | COc1ccc2cccc(CCNC(C)=O)c2c1 [agomelatine] (10 µM) | 0.11 | 114% (inactive)
32 | COc1ccc(C(=O)C2CCN(CC(=O)N(Cc3nc4c(c(=O)[nH]3)COCC4)CC3CC3)CC2)cc1 (10 µM) | 0.165 | 102% (inactive)
33 | O=C(O[C@H]1C[C@H]2CC[C@@H](C1)[N+]21CCCC1)C(O)(c1ccccc1)c1ccccc1 [trospium] (10 µM) | 0.0583 | 102% (inactive)
34 | CO[C@H]1CC[C@@H](C(=O)c2ccc3nc4c(cc3c2)CCCO4)CC1 (10 µM) | 0.0672 | 104% (inactive)
35 | CC1(c2ccccc2)OC(C(=O)O)=CC1=O (stereo not given) [acifran] (10 µM) | 0.119 | 102% (inactive)
36 | FC(F)(F)c1cccc(-c2noc(-c3cc(-c4ccccc4)c(C(F)(F)F)s3)n2)c1 (10 µM) | -0.0447 | 114% (inactive)
37 | Nc1c2ccccc2nc2ccccc12 [9-aminoacridine] (0.833333 µM) | 0.102 | 106% (inactive)
38 | Oc1ccc(CC2NCCc3cc(O)c(O)cc32)cc1 (stereo not given) [higenamine] (0.833333 µM) | 0.0764 | 103% (inactive)
39 | O=C1CCc2cc(OCCCCc3nnnn3C3CCCCC3)ccc2N1 [cilostazol] (10 µM) | -0.112 | 110% (inactive)
40 | CC(C)c1noc(N2CCC(COc3ccc(-c4ccc(S(C)(=O)=O)cc4)nc3)CC2)n1 (10 µM) | -0.0966 | 116% (inactive)

Row | SMILES | morphology score [1] | SARS-CoV-2 infection rate [2]
41 | COc1cc(NS(=O)(=O)c2ccc(N)cc2)ncn1 [sulfamonomethoxine] (10 µM) | 0.102 | 89.5% (inactive)
42 | N=C(N)NC(=N)Nc1cccc(Cl)c1 [m-chlorophenylbiguanide] (10 µM) | -0.0474 | 108% (inactive)
43 | O=C1c2ccccc2S(=O)(=O)N1CCCCN1CCN(c2ncccn2)CC1 [ipsapirone] (10 µM) | -0.0209 | 102% (inactive)
44 | Clc1ccc(Cn2c(CN3CCCC3)nc3ccccc32)cc1 [clemizole] (10 µM) | 0.153 | 103% (inactive)
45 | COC(=O)Nc1ccc(-c2nc(N3CCOCC3)c3cnn(C4CCN(C(=O)OC)CC4)c3n2)cc1 (0.833333 µM) | 0.00734 | 120% (inactive)
46 | CCCCn1c(-c2ccccc2)nc(-c2ccccc2)c1CN(Cc1ccc2c(c1)OCO2)Cc1ccc2c(c1)OCO2 (10 µM) | 0.139 | 99.5% (inactive)
47 | CCC(CC)CC1(C(=O)Nc2ccccc2SC(=O)C(C)C)CCCCC1 [dalcetrapib] (10 µM) | 0.152 | 111% (inactive)
48 | Cc1ccc(NC(=O)c2cccc(N(C)C)c2)cc1NC(=O)c1ccc(O)cc1 (10 µM) | -0.0598 | 97.5% (inactive)
49 | CN(C)C(=O)n1nnnc1Cc1ccc(-c2ccccc2)cc1 (0.833333 µM) | 0.00131 | 85% (inactive)
50 | N[C@@H](C(=O)O)c1nn[nH]n1 (racemic) [tetrazol-5-yl-glycine-(RS)] (10 µM) | 0.03 | 98% (inactive)
51 | Cc1cccc(NC(=O)N[C@@H]2N=C(c3ccccc3)c3ccccc3N(C)C2=O)c1 (10 µM) | 0.0212 | 106% (inactive)
52 | CCOCC(O)COc1ccc(NC(=O)CC[S+](C)C)cc1 (stereo not given) [suplatast] (10 µM) | 0.0407 | 102% (inactive)
53 | COC(=O)[C@H](Cc1ccccc1)NC(=O)[C@@H](N)CC(=O)O [aspartame] (10 µM) | 0.172 | 106% (inactive)
54 | CN1CCC(NC(=O)c2cc(-c3c(O)cc(O)cc3Oc3ccc([N+](=O)[O-])cc3)on2)CC1 (0.833333 µM) | 0.247 | 95.5% (inactive)
55 | CC(C)C[C@H](NC(=O)[C@@H](Cc1c[nH]c2ccccc12)NC(=O)[C@H](Cc1ccc(O)cc1)NC(=O)[C@H](CO)NC(=O)[C@H](Cc1c[nH]c2ccccc12)NC(=O)[C@H](Cc1c[nH]cn1)NC(=O)[C@@H]1CCC(=O)N1)C(=O)N[C@@H](CCCNC(=N)N)C(=O)N1CCC[C@H]1C(=O)NCC(N)=O [triptorelin] (10 µM) | -0.0195 | 110% (inactive)
56 | O=C(/C=C/c1ccc2ccccc2n1)c1ccncc1 (0.833333 µM) | 0.0453 | 104% (inactive)
57 | CN(C)C(=O)c1ccc(S(=O)(=O)c2ccc(NC(=O)[C@@](C)(O)C(F)(F)F)c(Cl)c2)cc1 (10 µM) | 0.28 | 104% (inactive)
58 | O=C(O)CCC(=O)Nc1ccc(S(=O)(=O)Nc2nccs2)cc1 [succinylsulfathiazole] (10 µM) | 0.0689 | 100% (inactive)
59 | Nc1c(CC(=O)O)cccc1C(=O)c1ccccc1 [amfenac] (10 µM) | 0.0516 | 104% (inactive)
60 | CCN(CC)CCOC(=O)C1(C2CCCCC2)CCCCC1 [dicycloverine] (10 µM) | 0.311 | 90% (inactive)
